# Laboratory results from the supplement of paper PMC6555819.
# Assays:
# Assay in all cases: PBM binding z-score (relative to random genomic background probes); higher = stronger binding; sequences stand for … in GC…GCGATTGACAGCGTAGAATGAAGG
# [1] = test system: PPARg:RXRa DBDmut IVT, anti-RXR (DBD mutation: RXRa K156A/R161A, NR concentration 270 nM, RXRa partner concentration 90 nM)
# Method in brief: (§1)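 Ligand-free nuclear receptor dimers were bound for 1 h to custom Agilent 4×180K protein-binding microarrays. Detection used antibodies against each partner (one per run). Binding z-scores rest on regression-normalized fluorescence, with random background probes as the reference.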
# [2] = test system: PPARg:RXRa IVT, anti-PPARg (NR concentration 270 nM, RXRa partner concentration 90 nM)
# Method in brief: as §1
# [3] = test system: PPARg DBDmut:RXRa IVT, anti-PPARg (DBD mutation: PPARg1 K132A/R137A, NR concentration 270 nM, RXRa partner concentration 90 nM)
# Method in brief: as §1
# [4] = test system: PPARg DBDmut IVT, anti-PPARg (DBD mutation: PPARg1 K132A/R137A, NR concentration 270 nM)
# Method in brief: as §1
# [5] = test system: PPARg homodimer (NR concentration 180 nM)
# Method in brief: as §1
# [6] = test system: PXR:RXRa (NR concentration 270 nM, RXRa partner concentration 90 nM)
# Method in brief: as §1
# [7] = test system: PXR homodimer (NR concentration 270 nM)
# Method in brief: as §1
# [8] = test system: RARa:RXR (NR concentration 270 nM, RXRa partner concentration 90 nM)
# Method in brief: as §1
# [9] = test system: RARa homodimer (NR concentration 270 nM)
# Method in brief: as §1
# [10] = test system: RARb:RXRa (NR concentration 270 nM, RXRa partner concentration 90 nM)
# Method in brief: as §1
# [11] = test system: RARb homodimer (NR concentration 270 nM)
# Method in brief: as §1
# [12] = test system: RARg:RXRa (NR concentration 270 nM, RXRa partner concentration 90 nM)
# Method in brief: as §1
# [13] = test system: RARg homodimer (NR concentration 270 nM)
# Method in brief: as §1
# [14] = test system: RXRa DBDmut IVT, anti-RXR (DBD mutation: RXRa K156A/R161A, NR concentration 90 nM)
# Method in brief: as §1
# [15] = test system: RXRa homodimer (NR concentration 180 nM)
# Method in brief: as §1
# [16] = test system: THRa:RXRa (NR concentration 90 nM, RXRa partner concentration 90 nM)
# Method in brief: as §1
# [17] = test system: THRa homodimer (NR concentration 90 nM)
# Method in brief: as §1
# [18] = test system: VDR:RXRa (NR concentration 270 nM, RXRa partner concentration 90 nM)
# Method in brief: as §1
# [19] = test system: VDR homodimer (NR concentration 270 nM)
# Method in brief: as §1
Sequence,PBM binding z-score [1],PBM binding z-score [2],PBM binding z-score [3],PBM binding z-score [4],PBM binding z-score [5],PBM binding z-score [6],PBM binding z-score [7],PBM binding z-score [8],PBM binding z-score [9],PBM binding z-score [10],PBM binding z-score [11],PBM binding z-score [12],PBM binding z-score [13],PBM binding z-score [14],PBM binding z-score [15],PBM binding z-score [16],PBM binding z-score [17],PBM binding z-score [18],PBM binding z-score [19]
CGTCCAAGGTCAAAGGTCAGTGATGAGATGACGG,4.14,5.89,0.972,0.974,3.97,6.83,1.94,8.65,1.61,6,5.76,8.67,7.8,3.72,10.1,4.87,3.03,6.62,4.03
ATCGAAAGGTCGACGAAGTGAGTATACACCGTTT,0.569,1.5,1.34,0.821,1.08,2.28,-0.00563,2.81,-0.0339,3.71,2.14,3.86,3.83,0.645,3.75,1.79,-0.48,2.27,0.3
ACTAGCAGGCCAAGGGTCACACAAGATTAGTCCG,1.49,4.04,-0.112,-0.266,1.49,3.56,0.101,4.6,0.267,3.76,4.06,4.6,4.2,0.3,4.68,3.16,0.442,3.53,1.42
CCTTACGGGTCACTGACTGGTTATAGCATTTGGA,3.65,3.69,0.987,0.315,3.15,3.1,0.287,4.06,2.05,4.02,3.06,5.04,4.61,1.84,4.93,2.52,0.498,3.11,1.03
GATACAGGATCAAGGCCAGAGTACGCGTATTGAT,-0.344,-0.0749,0.581,0.288,-0.0406,-0.253,-0.0263,-0.382,-0.179,0.164,0.0211,0.189,0.325,-0.499,0.195,-0.265,-0.214,-0.308,0.147
TCAGACAGGTGATGGTAACTCAGGTACGCAGTCG,2.18,0.496,-0.328,-0.349,0.0712,0.333,0.496,0.242,0.298,0.566,0.401,0.447,0.147,0.843,0.688,0.659,0.545,0.615,0.532
TCTTGTAGATCAATATAGGTTAAGAAAGTGCGCT,2.95,2.98,1.55,1.13,0.797,1.67,0.304,1.4,1.22,0.676,0.819,0.579,0.586,1.31,0.962,1.03,-0.0282,1.24,0.0852
GCTTGTAGATCAAGGTTAAGACAGACTAAGCTAA,1.75,1.34,0.667,-0.149,0.0438,0.721,-0.263,0.922,-0.104,0.893,0.562,0.461,0.497,-0.0408,0.989,1.27,-0.0509,0.166,0.0668
TGAGACAGGTGAAGGTAACTCAGGTACGCAGTCG,-0.0775,0.991,0.178,-0.801,0.0963,-0.189,-0.538,0.124,-0.0291,0.697,0.449,0.201,0.61,-1.52,0.312,1.18,-0.173,-0.109,-0.0182
GGATCGAGGGCATTCGAGTTGATAGCATGGCGAT,2.58,2.38,-0.372,-0.843,0.175,3.64,1.17,1.16,-0.556,1.83,0.818,1.07,1.25,3.06,0.598,3.39,-0.117,3.52,3.49
TCTTGTAGATCAATAGAGGCTAAGAAAGTGCGCT,1.51,0.473,0.414,0.266,0.0391,0.573,0.17,0.468,-0.133,0.203,-0.029,0.139,-0.0605,0.703,0.213,0.676,-0.939,0.377,-0.123
CCTAGTTGGCCAGGAGGTCACACACCGGATATGA,0.473,2.22,0.522,-0.0399,2.61,4.27,1.23,4.66,1.39,3.41,4.01,4.27,3.43,0.6,4.51,3.54,2.38,3.63,2.16
CGAACTAGGGCAGAACAGGACAGTGAAGGATGAT,5.8,5.34,0.749,1.12,0.692,-0.477,-0.0295,0.592,0.348,0.687,0.707,0.486,0.757,0.0235,-0.0297,1.58,-0.495,-0.31,-0.0975
TCGAGTAAGTTACCAATGGGGCATTCAGCTTTCT,0.719,-0.101,-0.374,-1.05,-0.441,0.0133,-0.765,0.11,-0.447,-0.0716,-0.474,-0.261,-0.771,0.494,-0.0395,-0.445,-0.524,0.0279,-0.319
TGTCAAAGTTCACAGGTAACGTAAGTATCCACAC,0.161,4.5,1.61,1.53,2.45,4.48,2.4,3.92,1.08,5.05,4.22,5.7,5.98,3.69,5.48,2.53,-0.165,4.54,3.53
